For three compounds, AC50 and outcome results are on record in PubChem BioAssay (EPA / NIEHS).

Read-out in experiment [1]: Human Leukocyte Antigen - DR isotype (HLADR), HLA-DRA (gene 3122)
The experiment is described as follows: BSK_3C_HLADR: BioMAP Diversity Plus: 3C Assay for Human Leukocyte Antigen - DR isotype (HLADR) Biomarker Activity (AID 2283019). As to conditions: primary human endothelial cells (HUVEC); actives raise or lower the signal. An outline of the steps: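 Primary human umbilical vein endothelial cells (3C system) were dosed with compound and cell-surface HLA-DR was quantified by ELISA at 24 h. Activity was fitted bidirectionally against DMSO as negative control and baseline.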

Read-out in experiment [2]: Interleukin-8 (IL8), CXCL8 (gene 3576)
The experiment is described as follows: BSK_3C_IL8: BioMAP Diversity Plus: 3C Assay for Interleukin-8 (IL8) Biomarker Activity (AID 2283020). As to conditions: primary human endothelial cells (HUVEC); actives raise or lower the signal. An outline of the steps:
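IL-8 was measured by ELISA in HUVEC cultures 24 h after chemical dosing, with gain or loss of signal fitted relative to DMSO. Parallel SRB total-protein staining tracked overt cytotoxicity.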

Read-out in experiment [3]: Monokine induced gamma interferon (MIG), CXCL9 (gene 4283)
The experiment is described as follows: BSK_3C_MIG: BioMAP Diversity Plus: 3C Assay for Monokine induced gamma interferon (MIG) Biomarker Activity (AID 2283021). The note with it: primary human endothelial cells (HUVEC); actives raise or lower the signal. An outline of the steps: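 ELISA measurement of MIG in human umbilical vein endothelial cells 24 h after treatment. Cytotoxicity tracked by SRB staining in parallel cultures; gain or loss of signal fitted relative to DMSO.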

Experiment [4] can be described thus: BSK_3C_SRB: Viability Assessment in the BioMAP Diversity Plus: 3C Assay (AID 2283023).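 Note: fitted both ways against DMSO so a hit may be signal rise or drop.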 As to conditions: primary human endothelial cells (HUVEC). The gist of the method: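 Primary human umbilical vein endothelial cells in the 3C system were read 24 h after compound dosing. Total protein was stained with 0.1% sulforhodamine B after 10% TCA fixation and read at 560 nm, with bidirectional fitting against DMSO as baseline.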

Read-out in experiment [5]: Matrix Metallopeptidase 1 (MMP1), MMP1 (gene 4312)
The experiment is described as follows: BSK_BE3C_MMP1: BioMAP Diversity Plus: BE3C Assay for Matrix Metallopeptidase 1 (MMP1) Biomarker Activity (AID 2283024). As to conditions: primary human bronchial epithelial cells; actives raise or lower the signal. An outline of the steps:
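ELISA measurement of MMP-1 after 24 h compound exposure of primary human bronchial epithelial cells. Changes in either direction fitted relative to DMSO; parallel SRB staining checked overt cytotoxicity.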

The nature of experiment [6]: BSK_3C_Vis: BioMAP Diversity Plus: 3C Assay for Morphology Visualization (AID 2283025).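 For AC50: light microscopy image of cell morphology used as background control.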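 Note: fitted both ways so gain or loss versus DMSO counts.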 The note with it: primary human endothelial cells (HUVEC). An outline of the steps: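 Light-microscopy visualization of HUVEC cultures at 24 h post-treatment, with DMSO as baseline for bidirectional fitting.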
Read-out in experiment [7]: Pselectin, SELP (gene 6403)
The experiment is described as follows: BSK_4H_Pselectin: BioMAP Diversity Plus: 4H Assay for Pselectin Biomarker Activity (AID 2283026). As to conditions: primary human endothelial cells (HUVEC); actives raise or lower the signal. The gist of the method:
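ELISA of surface P-selectin on HUVEC, 24 h after dosing, with parallel SRB staining (0.1% after 10% TCA fixation, 560 nm) for overt cytotoxicity. Activity fitted in both directions relative to DMSO.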

The nature of experiment [8]: BSK_4H_SRB: Viability Assessment in the BioMAP Diversity Plus: 4H Assay (AID 2283027).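 For AC50: curves fitted both ways versus DMSO so AC50 may be loss or gain.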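 Note: cells exposed to compound for 24 h before staining.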 The note with it: primary human endothelial cells (HUVEC). The gist of the method: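 Cytotoxicity read-out in primary human endothelial cells: after 24 h compound exposure, cells were TCA-fixed (10%), stained with 0.1% SRB and absorbance taken at 560 nm. Values fitted in both directions relative to DMSO.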

Experiment [9] can be described thus: BSK_BE3C_SRB: Viability Assessment in the BioMAP Diversity Plus: BE3C Assay (AID 2283028). As to conditions: primary human bronchial epithelial cells. An outline of the steps:
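Human primary bronchial epithelial cells were exposed to test chemicals for 24 h. Total protein in parallel cultures was then measured by staining with 0.1% sulforhodamine B after 10% TCA fixation, with absorbance read at 560 nm. Activity was fitted bidirectionally against DMSO.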

Read-out in experiment [10]: Thrombomodulin, THBD (gene 7056)
The experiment is described as follows: BSK_3C_Thrombomodulin: BioMAP Diversity Plus: 3C Assay for Thrombomodulin Biomarker Activity (AID 2283029). The note with it: primary human endothelial cells (HUVEC); actives raise or lower the signal. The gist of the method:
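ELISA measurement of thrombomodulin on HUVEC surface 24 h after chemical dosing; activity fitted in both directions relative to DMSO vehicle.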

Read-out in experiment [11]: Urokinase-type plasminogen activator receptor (uPAR), PLAUR (gene 5329)
The experiment is described as follows: BSK_4H_uPAR: BioMAP Diversity Plus: 4H Assay for Urokinase-type plasminogen activator receptor (uPAR) Biomarker Activity (AID 2283030). The note with it: primary human endothelial cells (HUVEC); actives raise or lower the signal. The gist of the method: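 Primary human umbilical vein endothelial cells were exposed to chemical for 24 h before cell-surface uPAR was quantified by ELISA. Activity was fitted bidirectionally against the DMSO negative control baseline.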

Read-out in experiment [12]: Vascular endothelial growth factor receptor 2 (Homo sapiens) (UniProt P35968)
The experiment is described as follows: BSK_4H_VEGFRII: BioMAP Diversity Plus: 4H Assay for Vascular endothelial growth factor receptor 2 (VEGFR2) Biomarker Activity (AID 2283031). The note with it: primary human endothelial cells (HUVEC); actives raise or lower the signal. The gist of the method:
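Primary human umbilical vein endothelial cells in the BioMAP 4H system were dosed with test chemical, and 24 h later VEGFRII was measured by ELISA. Activity was fitted bidirectionally against DMSO as negative control and baseline.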

Read-out in experiment [13]: Human Leukocyte Antigen - DR isotype (HLADR), HLA-DRA (gene 3122)
The experiment is described as follows: BSK_BE3C_HLADR: BioMAP Diversity Plus: BE3C Assay for Human Leukocyte Antigen - DR isotype (HLADR) Biomarker Activity (AID 2283032). As to conditions: primary human bronchial epithelial cells; actives raise or lower the signal. The gist of the method:
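Cell-surface HLA-DR ELISA readout at 24 h after dosing in the BE3C primary human lung bronchial epithelial system; gain or loss of signal against DMSO, with parallel sulforhodamine B staining of total protein for overt cytotoxicity.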

Read-out in experiment [14]: Interferon-gamma inducible Protein 10 (IP10), CXCL10 (gene 3627)
The experiment is described as follows: BSK_BE3C_IP10: BioMAP Diversity Plus: BE3C Assay for Interferon-gamma inducible Protein 10 (IP10) Biomarker Activity (AID 2283034). As to conditions: primary human bronchial epithelial cells; actives raise or lower the signal. An outline of the steps: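 IP-10 quantified by ELISA in human primary bronchial epithelial cell cultures at 24 hours post-dosing. Gain or loss of signal fitted relative to DMSO; parallel SRB staining assessed overt cytotoxicity.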

Read-out in experiment [15]: Monokine induced gamma interferon (MIG), CXCL9 (gene 4283)
The experiment is described as follows: BSK_BE3C_MIG: BioMAP Diversity Plus: BE3C Assay for Monokine induced gamma interferon (MIG) Biomarker Activity (AID 2283035). The note with it: primary human bronchial epithelial cells; actives raise or lower the signal. An outline of the steps: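 ELISA quantified MIG after 24 h exposure of primary bronchial epithelial cultures, analysed in both directions relative to DMSO. Cytotoxicity tracked in parallel cultures by sulforhodamine B staining.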

Read-out in experiment [16]: Transforming growth factor beta 1 (TGFb1), TGFB1 (gene 7040)
The experiment is described as follows: BSK_BE3C_TGFb1: BioMAP Diversity Plus: BE3C Assay for Transforming growth factor beta 1 (TGFb1) Biomarker Activity (AID 2283036;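 note: TGF-b1 protein level measured by ELISA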). As to conditions: primary human bronchial epithelial cells; actives raise or lower the signal. The gist of the method:
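ELISA readout of TGF-b1 from human lung bronchial epithelial primary cells, taken 24 h post-treatment. Gain or loss of signal fitted relative to DMSO baseline, with parallel SRB staining for overt cytotoxicity.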

Read-out in experiment [17]: Plasminogen activator inhibitor-1 (PAI1), SERPINE1 (gene 5054)
The experiment is described as follows: BSK_BE3C_PAI1: BioMAP Diversity Plus: BE3C Assay for Plasminogen activator inhibitor-1 (PAI1) Biomarker Activity (AID 2283037). As to conditions: primary human bronchial epithelial cells; actives raise or lower the signal. An outline of the steps: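 PAI-1 was measured by ELISA in human primary bronchial epithelial cultures 24 h after chemical dosing, with cytotoxicity checked by SRB total-protein staining in parallel cultures. Activity was fitted in both directions relative to DMSO.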

Read-out in experiment [18]: urokinase plasminogen activator (uPA), PLAU (gene 5328)
The experiment is described as follows: BSK_BE3C_uPA: BioMAP Diversity Plus: BE3C Assay for urokinase plasminogen activator (uPA) Biomarker Activity (AID 2283038).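 Note: uPA protein level quantified by ELISA in cell cultures; uPA read one day after compound addition.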 The note with it: primary human bronchial epithelial cells; actives raise or lower the signal. An outline of the steps:
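Human primary bronchial epithelial cells were exposed to chemical for 24 h, then uPA levels were measured by ELISA. Responses were fitted bidirectionally against DMSO as negative control and baseline. Parallel SRB staining of total protein gauged overt cytotoxicity.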

Read-out in experiment [19]: Urokinase-type plasminogen activator receptor (uPAR), PLAUR (gene 5329)
The experiment is described as follows: BSK_BE3C_uPAR: BioMAP Diversity Plus: BE3C Assay for Urokinase-type plasminogen activator receptor (uPAR) Biomarker Activity (AID 2283039).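 Note: cells exposed to compound for one day before measurement.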 The note with it: primary human bronchial epithelial cells; actives raise or lower the signal. An outline of the steps: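 uPAR levels were measured by ELISA after 24 h compound treatment of primary human bronchial epithelial cells, fitted in both directions relative to DMSO. Parallel SRB staining served as the cytotoxicity read-out.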

Read-out in experiment [20]: Vascular cell adhesion molecule 1 (VCAM1), VCAM1 (gene 7412)
The experiment is described as follows: BSK_4H_VCAM1: BioMAP Diversity Plus: 4H Assay for Vascular cell adhesion molecule 1 (VCAM1) Biomarker Activity (AID 2283033).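 For outcome: cell-surface VCAM-1 protein measured by ELISA.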 The note with it: primary human endothelial cells (HUVEC); actives raise or lower the signal. An outline of the steps:
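VCAM-1 ELISA read 24 h after chemical dosing of HUVEC in the BioMAP 4H system, with gain or loss of signal fitted relative to DMSO. Parallel SRB staining (560 nm) checked overt cytotoxicity.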

Active and inactive are the calls of the source. Rule for the calls: active = hit-call score of the fitted dose curve at least 0.9, where 1 is the maximum; inactive = score below 0.9.

Broadly, the AC50 is the concentration at which the activity in the assay is half-maximal.

For `COC(=O)c1c(C(F)F)nc(C(F)(F)F)c(C2=NCCS2)c1CC(C)C`, the AC50 in experiment [1] is 25.2 µM (active); in experiment [4], 33.3 µM (active); in [8] it was 36.5 µM (active); in [11], 33.9 µM (active); in experiment [13], 3.97 µM (active); in experiment [14], 17.7 µM (active). Further, the concentration at half-maximal activity (AC50) in experiment [17] was 3.97 µM (active). The result in experiment [2], in experiment [3], in experiment [5], in experiment [6], in experiment [7] and in experiment [9] was inactive. The result in experiment [10], in [12], in [15], in experiment [16], in experiment [18] and in [19] was inactive.
On to `O=C(Nc1ccccc1-c1ccc(Cl)cc1)c1cccnc1Cl`, for which the result in experiment [1], in experiment [2], in experiment [3], in experiment [4], in experiment [5] and in experiment [7] was inactive. The outcome in [8], in [9], in experiment [10], in experiment [11], in experiment [20] and in experiment [14] was inactive. For the same compound, the outcome in [15], in [16], in experiment [17], in [18] and in experiment [19] was inactive. Further, the figures for the AC50 in experiment [6] and in experiment [13] were 39 µM (active) and 5.32 µM (active), respectively.
Consider `Cc1c(COC(=O)[C@@H]2[C@H](/C=C(\Cl)C(F)(F)F)C2(C)C)cccc1-c1ccccc1`, for which the half-maximal activity concentration (AC50) is 5.44 µM (active) in experiment [1]; 11.7 µM (active) in experiment [4]; 12.3 µM (active) in experiment [7]; 4.98 µM (active) in experiment [10]; 3.91 µM (active) in experiment [20]. Also, the result in [2], in [3], in experiment [5], in experiment [8], in experiment [9] and in [11] was inactive. For the same compound, the outcome in [12], in experiment [13], in [14], in experiment [15], in [16] and in experiment [17] was inactive. Also, the result in experiment [18] and in experiment [19] was inactive.
